# Bioassay records from PubChem BioAssay.
# TDP-43 yeast inh: inhibitors of TDP-43 toxicity in yeast | actives 1.8% (n = 410,000) | Potency, µM (highest dose often 46.1 µM), usual class: activators | AID 652104 | TDP-43 expressing yeast growth rescue, BacTiter-Glo, 24 h; note: nearly all actives have a fitted effect of over 50% in size
#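 Yeast expressing TDP-43 (pregrown in raffinose, seeded at OD600=0.02 in galactose medium) exposed to compounds 24 hr at 30 deg C. Growth read by BacTiter-Glo luminescence; rescue of toxicity appears as increased signal.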
# Mm-Cpn inhibitor: M. maripaludis TRiC chaperonin inhibition; purified Mm-Cpn ATPase, ADP Transcreener TR-FRET; Potency, µM (highest dose often 76.9 µM), hits mostly inhibitors; actives 0.031% (n = 330,000); AID 504842; note: nearly all actives have a fitted effect of over 80% in size
#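 Compound-treated chaperonin, 25 nM final, turns over 10 uM ATP at 37°C for 30 min following a 10 min preincubation; ADP generated competes with ADP-d2 for Eu-cryptate antibody, lowering FRET.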
# FUS yeast rescue: suppressors of FUS proteinopathy in yeast; AID 1347120; S. cerevisiae FUS-expressing, growth rescue, OD600, 24 h; Potency, µM (highest dose often 76.6 µM), hits mostly activators; actives 0.24% (n = 390,000); note: nearly all actives have a fitted effect of over 55% in size
#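 Compound concentration series was pinned onto galactose-induced FUS-expressing yeast seeded at OD 0.005. Plates sat 24hr at 30C; absorbance at 600 nm gave growth. DMSO served as background control.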
# Abeta rescue: restores growth of yeast expressing A-beta42 peptide; actives 0.063% (n = 410,000); yeast expressing A-beta42, growth rescue, OD600, 48 h; response scale: 0% DMSO, 100% iron-clioquinol control; Potency, µM (doses to about 46.1 µM), actives largely listed as activators; AID 1347071; note: nearly all actives have a fitted effect of over 55% in size
#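 Yeast growth medium received pinned compounds, then yeast cells expressing toxic A-beta were added; plates incubated at 30 C for 48 hr. Growth read as absorbance at 600 nm, normalized to DMSO and equimolar FeCl3 plus clioquinol controls.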
# aSyn rescue: alpha-synuclein toxicity inhibition in yeast; Yeast expressing alpha-synuclein, growth rescue, BacTiter-Glo, 24 h; actives 0.14% (n = 370,000); Potency, µM (titrated, usually from 46.1 µM), usual class: activators; note: nearly all actives have a fitted effect of over 65% in size
#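 Rescue of yeast growth: cells expressing toxic alpha-synuclein, induced in galactose at OD600 0.02, incubated with compound 24 h at 30 C. ATP luminescence quantified growth; inhibitors of toxicity appear as activators.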
# CCT modulator: cytosolic chaperonin activity modulation. purified chaperonin ATPase assay, HTRF ADP detection, 30 min. activity change, % (concentration not given with the values), hits read low. actives 0.3% (n = 360,000). AID 651819; in the data active = activity change below about -30%
#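 First, chaperonin was dispensed at 40 nM or 20 nM final depending on batch activity. Next, compounds were pinned at 76 uM and ATP added at 10 uM. After 30 min at 37 °C, ADP detection reagents ran 30 min at ambient temperature.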
# Hits are given with their value; – = inactive; ? = inconclusive; · = no result shown; [ ] = another dose, or the depositor's remark. Compounds with a hit are over-represented: about 2.3% of the library has one in this group of screens. Unless noted, calls come from the whole dose curve; as a rule, active = well fitted curve in the direction sought with a large enough effect; inconclusive = small, poorly fitted or top-dose-only effect, or another doubt; inactive = no such curve, though single readings can be large; an effect the other way counts as inactive or inconclusive.
SMILES,TDP-43 yeast inh,Mm-Cpn inhibitor,FUS yeast rescue,Abeta rescue,aSyn rescue,CCT modulator
CCOC(=O)C1=NNC(C(=O)c2ccc(Cl)cc2)C1c1ccc(OC)cc1 (stereo not given),?,–,–,–,–,–
O=C(COC(=O)C(O)c1ccccc1)c1ccc2c(c1)OCCO2 (stereo not given),–,–,–,–,–,-39
Cc1ccc(S(=O)(=O)NC2c3cccc4cccc(c34)C2Sc2nc(C)cc(C)n2)cc1 (stereo not given),?,–,·,–,–,–
Cc1ccc(/C=N/NC(=O)c2cc(-c3ccncc3)nc3ccccc23)o1,–,–,–,–,–,–
Oc1c(-c2cc(-c3ccco3)[nH]n2)ccc2ccccc12,10µM,–,–,–,–,–
O=C(NCc1ccccn1)Nc1cccc(Cl)c1,–,–,–,–,–,-42.5
Cc1ccc(NC(=O)c2sccc2-n2cccc2)c(C)c1,22µM,–,–,–,–,–
CCOC(=O)[C@]12CCCC=C1N(CCC1=CCCCC1)C(=O)[C@H](CC(=O)NCc1ccccc1)C2,22µM,·,?,?,–,·
O=C(c1cccc(COc2cccc3ccccc23)c1)N1CCCC1,22µM,–,?,–,–,–
CC(C)C1C(=O)N(Cc2cn(CCC3OCCO3)nn2)CCS(=O)(=O)N1Cc1ccc(-c2ccc(F)cc2Cl)cc1 (stereo not given),22.4µM,·,?,–,?,–
O/N=C/c1ccc(OCc2ccccc2)c(Br)c1,13µM,–,–,–,–,–
O=C(Nc1ccccc1C(F)(F)F)OC1CC2CC1[C@H]1CCCCN1C2 (stereo not given in full),·,·,–,·,·,·
COC(=O)c1ccc2c(c1)N(Cc1cc(C)ccc1C)C(=O)c1ccccc1S2,–,·,–,–,–,·
Nc1cc(=O)[nH]c(=S)[nH]1,·,·,·,·,–,·
CC1(C)Cc2cccc(C(=O)Nc3ccc(Cl)cc3)c2O1,18µM,–,–,–,–,–
CCOC(=O)C1=NNC(C(=O)c2ccc(C)cc2)C1c1ccc(OC)cc1 (stereo not given),20µM,–,–,–,–,–
NC(=O)C1CCN(c2nc(-c3ccc4ccccc4c3)cs2)CC1,·,–,–,–,·,·
Nn1c(SCC(=O)N2CCOCC2)nnc1-c1cc(-c2ccc(Cl)cc2)n[nH]1,·,·,–,·,·,·
O=C(NC(=S)Nc1ccccc1N1CCCC1)c1ccc(F)cc1,25.1µM,–,·,–,–,–
O=C(CSc1nc2cc(Cl)ccc2o1)N1CCOCC1,–,–,–,–,–,-30.7
C[C@H]1[C@@H](OC(=O)Nc2cccc(C(F)(F)F)c2)CC[C@@]23CCCN2C(=O)CCC[C@@H]13,·,·,–,·,·,·
N#Cc1c2n(c3c(=O)n(Cc4ccccc4Cl)cnc13)CCCCC2,–,–,–,–,–,-32
Cc1nn2c3ccccc3nc2c2ccccc12,40µM,–,–,–,–,–
CCCCCCCCCCCCCC(=O)Nc1ccc(/C=C/c2ccnc3ccccc23)cc1,·,·,·,·,–,·
COC(=O)[C@]12C[C@H](CC(=O)N3CCOCC3)C(=O)N(Cc3ccc(Cl)cc3Cl)C1=C[C@H](C(C)(C)C)O[C@@H]2C,·,·,16µM,·,·,·
SMILES,TDP-43 yeast inh,Mm-Cpn inhibitor,FUS yeast rescue,Abeta rescue,aSyn rescue,CCT modulator
CCc1nc(-c2ccccc2O)n(-c2ccccc2)n1,14µM,–,–,–,–,–
COC(=O)c1ccc(NC(=O)c2nc(SCc3ccccc3F)ncc2Cl)cc1,·,·,·,·,–,·
O=S(=O)(NCCOc1ccccc1F)c1ccc(Cl)cc1F,22µM,–,–,–,–,–
CCOC(=O)c1cnc2ccc(OC)cc2c1Nc1ccc(OCc2ccccc2Cl)cc1,20µM,·,–,–,·,·
Cc1cccc(C)c1NC(=O)c1nc(S(=O)(=O)Cc2ccccc2)ncc1Cl,10µM,–,–,–,–,–
C=CCOC(=O)C1=C[C@H](c2ccc(Br)cc2)[C@@H](CCCO)[C@H](OCC)O1,22µM,·,–,–,–,–
CC(C)c1ccc(C2=CC(c3cccc(Cl)c3)n3ncnc3N2)cc1 (stereo not given),13µM,·,–,–,·,·
COc1ccc(CNC(=O)C2=C(C)C(=O)OC23CCC(C)CC3)cc1 (stereo not given),16µM,–,–,–,–,–
CCS(=O)(=O)NCCc1sc2nc(-c3ccc(OC)cc3)nn2c1C,–,·,–,–,·,·
COC(=O)c1ccc(S(=O)(=O)N2CCC(NC(=O)Cc3cccc(C)c3)CC2)cc1,·,·,–,·,·,·
Cc1nc(C)c(-c2csc(NCc3ccccc3)n2)s1,20µM,–,–,–,–,–
Cc1ccc(NC(=O)CSc2nnc(C)c(=O)n2N)cc1Cl,–,–,–,–,–,–
S=C1NC(c2cccs2)=CC(c2ccc(Br)cc2)N1 (stereo not given),20µM,–,·,–,–,–
N#Cc1ccc(C(C(=O)Nc2ccc3c(c2)OCCO3)n2c(=O)c(-c3ccco3)nc3ccccc32)cc1 (stereo not given),–,·,6.3µM,–,?,·
Cc1ccccc1C(=O)/C(C#N)=N/Nc1c(C)n(C)n(-c2ccccc2)c1=O,35µM,–,·,–,16µM,–
COCCNc1nc2cc(-c3ccsc3)sc2c(=O)n1C,–,·,–,–,–,–
Cc1ccnc(SCc2cc(=O)c(OC(=O)c3ccc(C)c([N+](=O)[O-])c3)co2)n1,·,·,–,·,·,·
COc1cccc(CNc2nc3cc(-c4ccc(C)cc4)sc3c(=O)n2C)c1OC,25µM,·,–,–,?,–
CCOC(=O)c1c(C)oc2cc(Br)c(O)c(Br)c12,13µM,–,–,–,–,–
O=C(O)/C=C/c1ccc2ccccc2c1,·,·,·,·,–,·
O=C(OCc1ccc([N+](=O)[O-])cc1)C1CCN(S(=O)(=O)c2ccccc2)CC1,10µM,–,–,–,–,–
C=C1CCN(Cc2ccccc2)S(=O)(=O)c2ccccc21,–,–,–,–,22µM,–
Cc1cc(NS(=O)(=O)c2ccc(NC(=O)CSc3nnc(-c4ccncc4)n3-c3ccccc3)cc2)nc(C)n1,·,·,–,·,·,·
COc1cccc(Cn2c(C(C)n3c(-c4cnccn4)nc4ccccc43)nc3ccccc32)c1 (stereo not given),14µM,·,?,–,?,·
Cc1cc(Cl)c2oc(C(=O)N3CCOCC3)c(C)c2c1,?,·,–,–,–,-35.2
COc1cccc(C(O)c2nc(-c3ccc(F)c(Cl)c3)cs2)c1 (stereo not given),?,·,–,–,?,–
Cc1c(C(=O)N2CCN(Cc3nccn3C)CC2)oc2c(F)cccc12,?,·,–,–,–,–
Clc1ccc(OCc2nn3c(C4CCCCC4)nnc3s2)cc1,20µM,–,?,–,–,–
CCOC(=O)c1cc(S(=O)(=O)N2CCN(c3cccc(C)c3C)CC2)[nH]n1,35.5µM,·,?,?,·,·
